In PubChem BioAssay AID620 (Sanford-Burnham Center for Chemical Genomics, 2007):
Among all 87,000 compounds or so, about 360 (0.41%) were called active. The sample holds actives, similar compounds and a random draw of the others, so the mix is not that of the screen. No stated cut-off is given here; in the data, active means cytotoxicity above about 50%; inactive means the rest.

Test: cytotoxicity in HT1080 fibrosarcoma cells, cell-based, fluorescence readout (AID 620);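 further: cells exposed to compound overnight then 4 h with Alamar Blue; 0% = vehicle DMSO and 100% = killing control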
Details: HT1080 viability, at 10 µM, stronger effect = higher value
In the case of `COc1ccc2cc(C(c3nnnn3Cc3ccccc3)N3CCCCCC3)c(=O)[nH]c2c1` (centres undefined), the cytotoxicity is reported as 17.3% (inactive). For `O=C(O)Cc1ccc(C(=O)c2cccs2)s1`, the cytotoxicity was 6.9% (inactive). For `CCOc1ccc(Br)cc1S(=O)(=O)Nc1ccccc1N1CCOCC1`, the cytotoxicity was 4.5% (inactive). In the case of `Nc1nc(SCC(=O)Nc2ccccc2-c2ccccc2)n[nH]1`, the cytotoxicity is reported as 0.1% (inactive). With `COC(=O)CSc1cc(C)nc(SC)n1` the cytotoxicity was -7.3% (inactive). In the case of `O=C(CCc1nc(-c2ccccc2)no1)NCc1ccco1`, the cytotoxicity is reported as 6.9% (inactive). In the case of `COc1ccccc1NC1=NC(C)(C)N=C(N)N1`, the cytotoxicity is reported as -26.5% (inactive). With `CCOC(=O)c1[nH]c(C)c(C(=O)Nc2ccc(C)c(Cl)c2)c1C` the cytotoxicity was 22.7% (inactive). For `COC(=O)c1[nH]c2c(c1C)C(=O)CC(c1cc(OC)ccc1OC)C2` (centres undefined), the cytotoxicity was -2.1% (inactive). With `CCc1c(C)nc2ncnn2c1NCCc1ccc(OC)cc1` the cytotoxicity was 61.9% (active). For `CN1C(=O)c2ccc(S(=O)(=O)c3ccc(C(=O)O)cc3)cc2C1=O`, the cytotoxicity was 3.3% (inactive). In the case of `COC(=O)c1[nH]c2c(c1C)C(=O)CC(c1cccs1)C2` (centres undefined), the cytotoxicity is reported as 58.6% (active). In the case of `CCOc1ccc(NC(=O)CSc2nnc(C)n2CC2CCCO2)cc1` (centres undefined), the cytotoxicity is reported as -2.7% (inactive). For `CCOC(=O)C1=C(C)NC(SCC(=O)O)=C(C#N)C1c1ccco1` (centres undefined), the cytotoxicity was -8% (inactive). For `COCCOC(=O)c1[nH]c2c(c1C)C(=O)CC(c1cc(OC)ccc1OC)C2` (centres undefined), the cytotoxicity was -3.5% (inactive). For `COc1cc2c(cc1OC)C1C/C(=N\O)C(CC(C)C)CN1CC2` (centres undefined), the cytotoxicity was -13.4% (inactive). With `CCOC(=O)N1CCN(C(=O)c2ccc3c(c2)sc2nc(-c4ccccc4)cn23)CC1` the cytotoxicity was 0.3% (inactive). In the case of `O=C(CC1(O)C(=O)Nc2cc(Cl)cc(Cl)c21)c1ccccc1O` (centres undefined), the cytotoxicity is reported as -66.6% (inactive). In the case of `COc1ccc(OC)c(Nc2cc(-c3ccccc3)nc(N)n2)c1`, the cytotoxicity is reported as 56.1% (active). With `COc1ccc(N/N=C(\C=N\O)C(=O)c2ccc(OC)cc2)cc1` the cytotoxicity was 59% (active). For `FC(F)(F)c1cc(-c2ccco2)nc(-n2nnc3ccccc32)n1`, the cytotoxicity was -10.9% (inactive). For `COc1ccc(CCNS(=O)(=O)c2ccc(N3CCCC3=O)cc2)cc1`, the cytotoxicity was -12.5% (inactive). With `CCCS(=O)(=O)c1nnnn1-c1cccc(OC)c1` the cytotoxicity was 66.7% (active). For `CCCC(=O)c1c(NC(C)C)cc(C)oc1=O`, the cytotoxicity was -2.5% (inactive). For `COc1ccc(-c2cn3ccccc3n2)cc1OC`, the cytotoxicity was 14.9% (inactive). For `O=C(c1c[nH]c2ccc(F)cc2c1=O)N1CCCCCC1`, the cytotoxicity was 67.1% (active). With `O=C(NCc1cccs1)C1CC(c2ccccc2O)=NO1` (centres undefined) the cytotoxicity was -1.4% (inactive). In the case of `Cc1nnc(SCCn2c(N3CCN(C)CC3)nc3c2c(=O)n(C)c(=O)n3C)s1`, the cytotoxicity is reported as -3.5% (inactive). In the case of `CCOCC(=O)Nc1ccccc1C(=O)OCC`, the cytotoxicity is reported as -3.7% (inactive). With `CCOc1ccc(S(=O)(=O)Nc2cc(OC)ccc2OC)cc1` the cytotoxicity was 59.8% (active). In the case of `COc1cc(C)nc(N2CCCC(C(=O)NC3CCC(C)CC3)C2)n1` (centres undefined), the cytotoxicity is reported as -9.4% (inactive). In the case of `Cn1nc(-c2ccc(Cl)cc2)nc2c(=O)n(C)c(=O)nc1-2`, the cytotoxicity is reported as 51% (active). With `CCOc1cc(-c2noc(-c3ccncc3)n2)cc(Br)c1OC` the cytotoxicity was -6.4% (inactive). With `CC(=O)Nc1ccc(NC(=O)Cn2c(CC(=O)N3CCCC3)nc3ccccc32)cc1` the cytotoxicity was -27.7% (inactive). In the case of `CC1=CC(C)(C)Nc2ccc(OC(=O)c3ccco3)cc21`, the cytotoxicity is reported as 59.2% (active). For `Cn1c(SCC(=O)Nc2ccc3c(c2)OCO3)nnc1-c1cnccn1`, the cytotoxicity was 13.4% (inactive). For `O=c1c2cc(Br)ccc2nc2n1CCCCC2`, the cytotoxicity was -8.5% (inactive). With `CC(C)(C)c1nc(CN2CCOCC2)ccc1O` the cytotoxicity was -2.2% (inactive). In the case of `Cc1cc(=O)oc2cc(OCC3CC(c4ccccc4)=NO3)ccc12` (centres undefined), the cytotoxicity is reported as 8.1% (inactive). With `CC(C)c1ccc(NC(=S)NCc2cccs2)cc1` the cytotoxicity was -17.4% (inactive). For `CCOc1ccc(NC(=O)CSc2nnc(-c3ccco3)n2C)cc1`, the cytotoxicity was -3.7% (inactive). In the case of `Cc1noc(C)c1CSc1nnc(-c2ccccc2)n1Cc1ccco1`, the cytotoxicity is reported as 2.6% (inactive). With `CCS(=O)(=O)n1nc(-c2ccc(Cl)cc2)nc1N` the cytotoxicity was 0.1% (inactive). In the case of `CCOC(=O)c1ccc(N=CC2=C(O)CC(c3ccco3)CC2=O)cc1` (centres undefined), the cytotoxicity is reported as -1.5% (inactive). With `Cc1cc(C(=O)CNCc2ccco2)c(C)n1-c1ccc(F)cc1` the cytotoxicity was 2.4% (inactive). For `CC1=C/C(=N\OS(=O)(=O)c2ccccc2)C=CC1=O`, the cytotoxicity was 35.8% (inactive). With `CCCn1c(NCc2ccc(C)o2)nc2ccccc21` the cytotoxicity was 0.5% (inactive). With `CN1C(=O)CSc2ccc(NC(=O)N3CCc4ccccc43)cc21` the cytotoxicity was 64.2% (active). For `O=C(O)CNc1nc(-c2ccccc2)nc2ccccc12`, the cytotoxicity was -10.9% (inactive). For `CCSC1(SCC)N=C(N)C2(C#N)C(c3ccccc3)NC(C)=C(C)C12C#N` (centres undefined), the cytotoxicity was 6.9% (inactive). In the case of `Cc1ccc(-c2csc3ncnc(NCCN4CCOCC4)c23)cc1`, the cytotoxicity is reported as -10.9% (inactive). For `O=C(c1ccccc1-c1ccccc1)N1CCCC1`, the cytotoxicity was 7.3% (inactive). For `Cc1cccc(NC(=S)N2N=CCC2c2ccccc2)c1` (centres undefined), the cytotoxicity was -1.4% (inactive). For `Cc1ccc(S(=O)(=O)N(C)c2ccc(OCC(=O)OCc3c(C)noc3C)cc2)cc1`, the cytotoxicity was 11.5% (inactive). For `C=C(C)COc1ccc(-c2n[nH]c(C)c2-c2ccc(OC)cc2)c(O)c1`, the cytotoxicity was -14.1% (inactive). For `CCCCCc1nnc(NC(=O)CS(=O)(=O)Cc2ccccc2)s1`, the cytotoxicity was -1.5% (inactive). In the case of `CCOC(=O)c1ccccc1Nc1cn(C(C)=O)c2ccccc12`, the cytotoxicity is reported as 53.7% (active). With `Brc1ccc(-c2nnc3n2-c2ccccc2CC3)cc1` the cytotoxicity was 2% (inactive). For `Brc1ccc(-c2cn3c(n2)CCc2ccc4cccnc4c2-3)cc1`, the cytotoxicity was 53.1% (active). With `COc1ccc(C(=O)Nc2nc3ccccc3[nH]2)cc1OC` the cytotoxicity was 0.5% (inactive). In the case of `COc1ccccc1CNC(=O)CCS(=O)(=O)c1cccs1`, the cytotoxicity is reported as -8.3% (inactive). In the case of `COc1ccccc1NC(=O)N(Cc1ccco1)Cc1cc2cc(C)cc(C)c2[nH]c1=O`, the cytotoxicity is reported as 3.9% (inactive). With `O=C(OC(C(=O)NC1CCCC1)c1ccccn1)c1cccs1` (centres undefined) the cytotoxicity was -10% (inactive). For `Cn1nnnc1Sc1ncnc2scc(-c3ccc(F)cc3)c12`, the cytotoxicity was 20% (inactive). For `COc1ccc(-c2cc(N)n(S(=O)(=O)c3c(F)c(F)c(F)c(F)c3F)n2)cc1OC`, the cytotoxicity was 59.5% (active). With `O=C(Nc1ccc(N2CCN(Cc3ccccc3)CC2)cc1)c1ncn[nH]1` the cytotoxicity was -2.9% (inactive). For `Cc1cc(C)c(C#N)c(SCC(=O)Nc2ccc3c(c2)OCO3)n1`, the cytotoxicity was -1.7% (inactive). With `Cc1c(C(=O)N2CCOCC2)[nH]c2c1C(=O)CC(c1ccc(Cl)cc1)C2` (centres undefined) the cytotoxicity was 5.8% (inactive). With `CCOC(=O)C1CCN(C(=O)Nc2ccc3nc(C)c(C)nc3c2)CC1` the cytotoxicity was 2.9% (inactive).
